Screens as filed in PubChem BioAssay.
Jurkat NFkB inh = inhibitors of induced NF-kB luciferase reporter, primary screen, TCR NF-kB activation inhibitor project, cell-based, luminescence, uHTS | Jurkat, PMA/ionomycin-induced NF-kB luciferase reporter | inhibition, % at 4 µM | 0.53% of 330,000 active | AID 435003, 2010; in the data active = inhibition above about 50%
HIF activator = HIF pathway transcriptional activators, primary screen, cell-based, U2OS HRE-luciferase, luminescence; U2OS HRE-luciferase reporter; normalized: DMSO 0%, desferrioxamine 100%; activation, % at 7.5 µM (by protocol); 0.32% of 300,000 active; AID 1910, 2009;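 active = mean activation of at least 10% of the iron chelator positive control signal, with at least half of replicates also reaching 10%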
F508del corr = F508del CFTR correction, initial screen, CFBE line, single point; 0.36% of 350,000 active; CFBE cells, YFP halide quenching; stimulated with forskolin plus potentiator P3; % fluorescence drop versus neutral controls; activity (quench increase), % at 7.58 µM;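 active = mean added fluorescence quench of at least 8% versus neutral control, with both replicates also reaching 8%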;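 note: cells transiently co-express mutant CFTR-F508del with the halide-sensitive YFP; corrector assay measuring rescue of mutant channel to the surface after 24 h compound exposure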
697 NFkB inh = inhibitors of PMA/ionomycin-induced NF-kB reporter, 697 cells, primary screen, B-cell NF-kB inhibitor project, cell-based, luminescence, uHTS | 697 B-cell NF-kB luciferase reporter, 16 h | inhibition, % at 4 µM | AID 435022, 2010 | 0.33% of 330,000 active; in the data active = inhibition above about 35%
Jurkat NFkB conf = PMA/ionomycin-induced NF-kB reporter inhibitors, Jurkat retest, confirmation, T-cell NF-kB inhibitor project, cell-based, luminescence, single concentration. shares compounds with Jurkat NFkB inh. Jurkat NF-kB luciferase, 16 h. inhibition, % at 4 µM. 27% of 2,700 active;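 active = inhibition reaching about 45% at 4 µM in either replicate, limit read from the data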;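 note: plate controls were PMA/ionomycin stimulated DMSO wells for no effect and unstimulated DMSO wells for full effect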
Numbers without * were called inactive; · = not tested or not shown. Rows were chosen to be rich in hits. Some 0.93% of all compounds tested hit in one or more screens of this group.

SMILES | Jurkat NFkB inh | HIF activator | F508del corr | 697 NFkB inh | Jurkat NFkB conf
COc1ccc(-c2cn(CC[C@H]3CC[C@H](NC(=O)CCN4CCCCC4)[C@H](CO)O3)nn2)cc1 | · | · | -1.2 | · | ·
COc1ccc(-c2cc(=Nc3ccc(C(=O)O)cc3)c3cc(C)ccc3o2)cc1 | -177.8 | 1.0 | 0.9 | -142.5 | -116.2
CCOC(=O)c1sc(NC(=O)c2ccc(Br)o2)cc1C | -176.8 | 2.6 | · | -104.8 | -98.5
CC(=O)Nc1ccc(SCC(=O)c2cc(C)n(Cc3cccs3)c2C)cc1 | -22.3 | -1.3 | · | -234.9 | ·
CC=Cc1ccc2n(c1=O)C[C@H]1[C@H](CO)[C@@H](C(=O)NC3CCC3)N(Cc3ccncc3)[C@@H]21 (mixture of isomers) | · | · | 3.2 | · | ·
CC(=O)n1cc(N(C(=O)CCl)c2ccc(C)cc2)c2ccccc21 | 75.7* | -2.4 | -9.1 | 8.0 | -1.4
Cn1ncc2c(O/N=C(\N)c3ccc(C(F)(F)F)cc3)ncnc21 | 78.2* | -2.0 | -3.9 | -61.6 | -0.2
COc1ccc(OC)c(/C=N/NC(=O)c2[nH]ncc2Br)c1 | 0.0 | 1.1 | -0.3 | 5.4 | ·
CCOC(=O)c1[nH]c(C)c(/C(O)=C2\C(=O)C(=O)N(CCCN3CCOCC3)C2c2cccs2)c1C (stereo not drawn) | 54.8* | 1.2 | 15.1* | -25.1 | 11.9
O=C(CN1C(=O)NC2(CCCCCC2)C1=O)c1ccc(F)cc1 | 2.4 | 0.6 | -1.6 | 7.7 | ·
CC(Sc1nnc(COc2ccc([N+](=O)[O-])cc2)n1-c1ccccc1)C(=O)O (stereo not drawn) | -0.6 | -0.2 | · | 2.2 | ·
CCCCOc1ccc(Br)cc1/C(C)=N/NC1=NCCN1 | 76.4* | -0.1 | · | -42.4 | 52.7*
Cc1ccc(-c2c(C#N)c(N)nc3c2CCCCC3)cc1 | 2.8 | -0.3 | · | -5.8 | ·
C[C@@H]1CN([C@H](C)CO)C(=O)c2cc(NC(=O)CCCCCC(=O)Nc3ccccc3N)ccc2O[C@@H]1CN(C)S(=O)(=O)c1ccccc1 | · | · | 0.0 | · | ·
CCC(C)(C)C1CCC(=NNc2nc3ccccc3[nH]2)CC1 (stereo not drawn) | -5.7 | 4.1 | · | 3.1 | ·
CC1=C/C(=N\OS(=O)(=O)c2ccccc2)C(C)=CC1=O | 50.6* | · | · | -13.2 | 27.6
COc1ccccc1N=C(C)C1=C(O)CC(c2ccccc2)CC1=O (stereo not drawn) | 69.0* | -0.3 | -0.4 | 8.6 | 41.5
Cc1cc(C(=O)CSc2nnc(N)s2)c(C)n1Cc1cccs1 | -150.1 | -2.1 | · | -150.5 | -53.4
COc1ccc(-c2nnc(SCc3ccccc3F)o2)cc1 | -161.0 | 1.1 | · | -203.9 | -87.0
NC(N)=N/N=C/c1ccc(OCc2ccccc2Cl)cc1 | 63.3* | -0.3 | -3.5 | -36.5 | -14.7
Cc1ccc(S(=O)(=O)N(Cc2cc3ccc(C)cc3[nH]c2=O)c2ccccc2)cc1 | -109.1 | 0.1 | 0.1 | -113.5 | ·
CC1C/C(=C/c2ccccn2)C(=O)/C(=C/c2ccccn2)C1 (stereo not drawn) | 91.1* | -1.2 | · | -75.7 | 28.5
O=C(NCc1cccnc1)c1ccc(COc2ccccc2Br)o1 | 71.7* | -0.1 | -3.6 | 0.6 | -4.8
Cc1ccc(C(=O)Nc2nc3c(s2)CCCC3)o1 | -154.6 | -1.6 | · | -196.7 | -87.1
O=C(Nc1ccc2c(c1)OCO2)Nc1ccc2c(c1)OCO2 | -103.9 | 3.0 | -1.4 | -112.7 | ·
SMILES | Jurkat NFkB inh | HIF activator | F508del corr | 697 NFkB inh | Jurkat NFkB conf
CCCC(=O)N1CC2(CCN(C)CC2)c2c(n(C)c3cc(OC)ccc23)[C@@H]1CO | · | · | 1.4 | · | ·
COc1ccc(N=C2NC(=O)/C(=C/c3ccc(O)c(OC)c3)S2)cc1 | -6.3 | 0.3 | · | -15.3 | ·
CCN(C(=O)COC(=O)c1cc2c(s1)CCC(C)C2)c1c(N)n(Cc2ccccc2)c(=O)[nH]c1=O (stereo not drawn) | · | · | 3.4 | · | ·
CCOC(=O)c1sc2nc(-c3cccnc3)ccc2c1N | -182.4 | 2.2 | -0.1 | -147.4 | -69.1
Cc1ccc(/C=C2/NC(=O)N(Cc3ccccc3)C2=O)s1 | -3.5 | 0.1 | · | 5.4 | ·
Cc1ccc(S(=O)(=O)Nc2ccc3c(c2)C(=O)N([C@@H](C)CO)C[C@@H](C)[C@@H](CN(C)Cc2ccc(C(=O)O)cc2)O3)cc1 | · | · | -2.3 | · | ·
C[C@H](NC(=O)C[C@H]1CC[C@@H](NC(=O)C2CC2)[C@@H](CO)O1)c1ccccc1 | · | · | -1.5 | · | ·
